Screen size: about 360,000 compounds; about 16,000 (4.4%) were called active. About 9% were inconclusive and are not listed. Calls come from the whole dose curve; as a rule, active = well fitted inhibition curve with a large enough effect; inconclusive = small, poorly fitted or top-dose-only effect; inactive = no such curve, though single readings can be large or run the other way. Shown is part of a subset that was picked to be rich in actives.
Molecular target: Bromodomain adjacent to zinc finger domain protein 2B (Homo sapiens) (UniProt Q9UIF8)
Test: qHTS Assay for Inhibitors of BAZ2B; note: nearly all actives have a fitted effect of over 60% in size
Conditions: AlphaScreen BAZ2B-H3K14Ac peptide displacement; series mostly up to 114 µM; activity change, negative = inhibition: at the top concentration
In short: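 BAZ2B 50 nM plus b-H3(5-23)K14Ac 50 nM, PBS pH 7.4/0.01% Tween-20, 30 min RT; compound added (max 110 uM), 30 min RT; streptavidin donor/Ni-chelate acceptor beads 10 ug/mL final, 20 min dark; AlphaScreen read.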
% is set by controls: 0 for no effect and ±100 for the full control effect; potency is the fitted concentration of half-maximal effect.

Chain of Bromodomain adjacent to zinc finger domain protein 2B (Homo sapiens) (Q9UIF8 whole entry, looked up, the tested form may be a part): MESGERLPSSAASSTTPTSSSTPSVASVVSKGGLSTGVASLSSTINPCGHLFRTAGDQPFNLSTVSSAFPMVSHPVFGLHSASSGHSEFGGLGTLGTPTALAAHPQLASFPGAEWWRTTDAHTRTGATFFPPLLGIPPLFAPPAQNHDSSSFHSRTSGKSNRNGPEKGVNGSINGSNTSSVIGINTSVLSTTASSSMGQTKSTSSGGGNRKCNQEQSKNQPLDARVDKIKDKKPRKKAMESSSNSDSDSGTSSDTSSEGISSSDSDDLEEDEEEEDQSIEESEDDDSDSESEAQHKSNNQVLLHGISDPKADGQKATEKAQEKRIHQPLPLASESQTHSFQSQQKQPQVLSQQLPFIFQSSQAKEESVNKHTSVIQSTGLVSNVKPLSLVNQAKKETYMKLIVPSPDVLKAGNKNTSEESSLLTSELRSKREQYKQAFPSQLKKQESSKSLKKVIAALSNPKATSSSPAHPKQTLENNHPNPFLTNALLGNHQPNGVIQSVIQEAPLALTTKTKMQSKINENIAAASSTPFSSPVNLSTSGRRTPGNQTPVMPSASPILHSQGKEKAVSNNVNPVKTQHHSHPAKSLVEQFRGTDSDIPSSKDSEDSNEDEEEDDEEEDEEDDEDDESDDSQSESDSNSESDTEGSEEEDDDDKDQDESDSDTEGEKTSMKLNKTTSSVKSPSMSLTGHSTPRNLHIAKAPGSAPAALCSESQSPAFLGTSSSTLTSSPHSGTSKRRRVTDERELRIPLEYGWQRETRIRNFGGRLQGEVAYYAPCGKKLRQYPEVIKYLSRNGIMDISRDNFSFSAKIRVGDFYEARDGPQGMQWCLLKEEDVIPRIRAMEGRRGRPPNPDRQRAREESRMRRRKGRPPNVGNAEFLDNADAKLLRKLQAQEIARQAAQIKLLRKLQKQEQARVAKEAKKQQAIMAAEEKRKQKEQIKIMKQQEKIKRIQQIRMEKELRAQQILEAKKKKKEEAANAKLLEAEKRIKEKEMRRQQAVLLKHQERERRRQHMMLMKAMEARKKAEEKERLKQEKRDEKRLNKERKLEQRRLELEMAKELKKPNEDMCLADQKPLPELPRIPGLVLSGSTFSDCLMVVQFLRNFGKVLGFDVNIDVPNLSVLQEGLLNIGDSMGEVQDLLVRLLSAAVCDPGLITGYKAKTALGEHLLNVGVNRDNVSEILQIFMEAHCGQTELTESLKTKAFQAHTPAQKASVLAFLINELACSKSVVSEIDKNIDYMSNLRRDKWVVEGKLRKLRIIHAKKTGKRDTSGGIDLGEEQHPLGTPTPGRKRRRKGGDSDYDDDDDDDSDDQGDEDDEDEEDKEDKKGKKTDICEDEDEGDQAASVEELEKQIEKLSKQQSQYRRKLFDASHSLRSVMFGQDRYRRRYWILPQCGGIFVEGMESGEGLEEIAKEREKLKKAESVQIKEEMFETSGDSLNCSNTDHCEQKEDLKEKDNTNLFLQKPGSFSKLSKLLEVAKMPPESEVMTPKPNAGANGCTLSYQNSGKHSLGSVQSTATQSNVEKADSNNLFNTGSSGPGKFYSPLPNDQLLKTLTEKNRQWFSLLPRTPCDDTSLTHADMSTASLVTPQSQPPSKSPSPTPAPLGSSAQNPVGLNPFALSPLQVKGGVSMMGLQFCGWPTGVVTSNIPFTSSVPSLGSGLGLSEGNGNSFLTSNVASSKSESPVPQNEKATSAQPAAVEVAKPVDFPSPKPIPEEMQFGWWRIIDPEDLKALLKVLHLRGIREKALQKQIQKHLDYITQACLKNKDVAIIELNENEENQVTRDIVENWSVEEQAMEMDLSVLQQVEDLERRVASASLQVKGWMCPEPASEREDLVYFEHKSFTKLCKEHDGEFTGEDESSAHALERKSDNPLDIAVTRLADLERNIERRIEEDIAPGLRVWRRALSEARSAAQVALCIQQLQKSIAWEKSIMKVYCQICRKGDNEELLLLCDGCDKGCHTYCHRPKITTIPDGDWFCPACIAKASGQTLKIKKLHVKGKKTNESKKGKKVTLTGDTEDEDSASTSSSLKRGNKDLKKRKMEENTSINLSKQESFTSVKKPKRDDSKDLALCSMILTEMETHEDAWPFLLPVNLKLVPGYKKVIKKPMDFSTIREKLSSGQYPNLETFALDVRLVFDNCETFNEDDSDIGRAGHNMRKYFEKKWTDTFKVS

| SMILES | activity change, negative = inhibition | Potency |
| --- | --- | --- |
| CCN(CC)c1ccc(NC(=O)Cn2nc3c(cc2=O)CCCC3)c(C)c1 | -1.37% (inactive) |  |
| COc1ccc(OC)c(NC(=O)CSC2=Nc3ccccc3C3=NC(CC(=O)NCc4ccc(F)cc4)C(=O)N23)c1 (stereo unspecified) | -32.1% (inactive) |  |
| Cc1c(C(=O)c2cccc([N+](=O)[O-])c2)c2ccccn2c1CCC#N |  | 50.1 µM (active) |
| CCOc1ccc(CNCc2c(C(=O)O)c(C)n(Cc3cccc(OC)c3)c2C)cc1OC | -11.8% (inactive) |  |
| COc1ccc(-c2nn(-c3ccccc3)cc2CN2CCCO2)c(F)c1 | -14.8% (inactive) |  |
| Cc1cccc(C2=N/C(=C/c3cccs3)C(=O)O2)c1 | -24.5% (inactive) |  |
| Oc1ccccc1N1CCN(C(=S)NCc2ccccc2)CC1 | -22.6% (inactive) |  |
| COc1ccc2c(C)c(CCC(=O)NCc3ccc(OC)c(OC)c3)c(=O)oc2c1 | 5.41% (inactive) |  |
| CCOC(=O)c1cnc2c(C)cc(Cl)cc2c1NCCc1ccc(OC)c(OC)c1 | 8.49% (inactive) |  |
| Cc1ccc(C)c(N2CCN(C(=O)CN3C(=O)COc4ccc(S(=O)(=O)N5CCCCCC5)cc43)CC2)c1 | -8.46% (inactive) |  |
| Cc1cc(NS(=O)(=O)c2ccc3oc(=O)c4ncn(C)c4c3c2)ccc1Br | 6.88% (inactive) |  |
| Cc1ccnc(-n2sc3ccccc3c2=O)n1 |  | 25.1 µM (active) |
| COCCn1c(SCC(=O)c2cc(C)ccc2C)nc2cc(C(=O)NC3CCCC3)ccc2c1=O | -11.7% (inactive) |  |
| CCOCCCNCc1cc(Br)ccc1OCC | -14.7% (inactive) |  |
| O=C(OCN1C(=O)c2ccccc2C1=O)/C(=C\c1ccco1)NC(=O)c1ccccc1 | -5.64% (inactive) |  |
| COc1ccc(C(=O)Nc2cccc(C(=O)OCc3cc(=O)n4c5c(sc4n3)CCCC5)c2)cc1 | -3.18% (inactive) |  |
| Cc1cc(NC(=O)CSc2nc3cc(Cl)ccc3c(=O)n2Cc2ccco2)no1 | -20.2% (inactive) |  |
| OC(c1nnc(-c2ccccc2)o1)c1cccs1 (stereo unspecified) | -17.5% (inactive) |  |
| O=C(NCCCNCc1ccccc1)c1ccc(/C=N/O)nc1 |  | 50.1 µM (active) |
| O=C(Nc1nnc(C2CC2)s1)c1ccccn1 |  | 5.62 µM (active) |
| CC(C)CC(=O)N1CCN(Cc2cccc(Cl)c2)CC1 | -27.4% (inactive) |  |
| S=C(c1ccc(-c2ccccc2)o1)N1CCCCC1 |  | 35.5 µM (active) |
| CCOc1cc(C(=O)Nc2nnc3n2CCS3)cc(OCC)c1OCC | 13.3% (inactive) |  |
| CCCCN1CC(c2nc3ccccc3n2CCCCOc2ccc(C)cc2C)CC1=O (stereo unspecified) | 0.797% (inactive) |  |
| COc1ccc(Cl)cc1NC(=O)Cn1c(=O)c2ccccc2n2nncc12 | -22.9% (inactive) |  |
| Cc1ccc(Nc2nc(-c3sc(NC(=O)c4ccccc4)nc3C)cs2)cc1 |  | 50.1 µM (active) |

| SMILES | activity change, negative = inhibition | Potency |
| --- | --- | --- |
| COc1ccccc1Cc1nc2ccccc2nc1SCC(=O)N1CCCc2ccccc21 | -3.57% (inactive) |  |
| Cc1cc(C)c2sc(NC(=O)c3ccc(S(=O)(=O)N4CCCC4)cc3)nc2c1 | 0.487% (inactive) |  |
| Cc1cccc(N2CCN(C(=O)CCSCc3ccccc3F)CC2)c1C | 17.7% (inactive) |  |
| CC(=O)c1ccc(NC(=O)CCc2nc(-c3ccc(C)cc3)no2)cc1 | -3.82% (inactive) |  |
| CN(C)c1ccc(C(CNC(=O)c2ccc(F)cc2)c2c[nH]c3ccccc23)cc1 (stereo unspecified) |  | 12.6 µM (active) |
| COc1ccc(C(=O)C2CCCN(Cc3ccc4nonc4c3)C2)c(C)c1 (stereo unspecified) | 4.01% (inactive) |  |
| Cc1ccc(CN2CCN(/N=C/c3ccco3)CC2)c(C)c1 |  | 50.1 µM (active) |
| COc1ccc(-c2csc(-c3c(N)c(C(=O)c4ccc(OC)c(OC)c4)n4ccccc34)n2)cc1 | 1.95% (inactive) |  |
| Cc1ccc(NC(=O)CSc2nc3c([nH]c4ccccc43)c(=O)n2-c2ccccc2)c(C)c1 | -1.13% (inactive) |  |
| N#Cc1c(-c2ccc(Cl)cc2)c2c([nH]c1=S)CCCC2 | -11.4% (inactive) |  |
| CC(NC(=O)CCc1cn(Cc2ccccc2Cl)c2ccccc12)c1ccccc1 (stereo unspecified) | -5.03% (inactive) |  |
| CN(C(=O)COC(=O)c1nc(Cl)ccc1Cl)C1CCS(=O)(=O)C1 (stereo unspecified) | 0.742% (inactive) |  |
| Cc1cccc(NC(=O)Cn2nc(-c3ccc(Cl)cc3)c3ccccc3c2=O)c1 | -1.81% (inactive) |  |
| COC(=O)/C(NC(C)=O)=C(\C)c1ccc(Cl)cc1 | 9.22% (inactive) |  |
| CCC1CN(S(=O)(=O)c2cc(-c3cc(C)no3)ccc2C)c2cc(C)ccc2O1 (stereo unspecified) | 4.05% (inactive) |  |
| O=C(NCc1ccc(F)cc1)c1ccc(Cn2c(SCc3ccc(F)cc3)nc3cccnc32)cc1 | 1.21% (inactive) |  |
| Fc1ccccc1Oc1ncnc2c1oc1ccccc12 | 6.13% (inactive) |  |
| CCN(CC)CCN(C(=O)c1ccc(S(=O)(=O)N2CCOCC2)cc1)c1nc2cc3c(cc2s1)OCCO3 | -27.1% (inactive) |  |
| O=C(CC1N=C2c3ccccc3N=C(SCc3ccc(F)cc3)N2C1=O)NCc1cccs1 (stereo unspecified) | 9.88% (inactive) |  |
| Cc1ccc(CS(=O)(=O)c2ncc(Cl)c(C(=O)Nc3nnc(C)s3)n2)cc1 | -35.7% (inactive) |  |
| CC1CC(c2ccccc2)n2nc(NC(=O)c3cccs3)nc2N1 (stereo unspecified) |  | 79.4 µM (active) |
| CCOC(=O)c1cc(-c2ccccc2)n(CCC(=O)Nc2ccccc2CC)c1C | -1.42% (inactive) |  |
| COc1ccccc1CNc1nccn(-c2ccc(F)cc2)c1=O | -18.1% (inactive) |  |
| Cc1ccc(-n2c(=O)c3cccnc3n2CC(=O)NCc2ccc(F)cc2)cc1C | 11.3% (inactive) |  |
| CC(C)(C)NC(=O)CSc1nc(-c2ccc(F)cc2)cc(C(F)(F)F)n1 | -4.35% (inactive) |  |

From PubChem BioAssay AID504333 (National Center for Advancing Translational Sciences (NCATS), 2011)
